This note sets out measurements from the supplement of paper PMC9135407.

Structures are written as SMILES. Values joined by “and” are separate entries in the source; they are usually repeats but may differ in a detail not shown here. Identical values can stand only once. Counter-ions that a name gives are not always drawn. Screen size: about 5,800 compounds; about 620 (11%) showed activity. This is one part of a sample in which actives are shown more often than they occur. Unmarked numbers belong to inactive results.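 The calls were made as follows: active = score above a cut-off or among the top three wells of a plate; in these data no inactive exceeds 0.85.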

The experiment relates to primary human hepatic stellate cells (donor 1). The experiment can be described thus: scaled lipid accumulation score (0 = DMSO-like, 1 = nortriptyline-like); higher = stronger HSC inactivation (lipid re-accumulation), active = hit call of the paper. As to conditions: 48 h.
Where [1] appears, read: library stock concentration: 1 mM.
Where [2] appears, read: library stock concentration: 10 mM.
Where [3] appears, read: library stock concentration: 3.33 mM.
[4] abbreviates: library stock concentration: 400 uM.
The mark [5] stands for this setting: library stock concentration: 2 mM.
[6] abbreviates: library stock concentration: 80 uM.

Turning to `CCCCCCCCCCCCCCC(F)C(=O)O` (stereo not drawn) [2-Fluoropalmitic Acid], the “scaled lipid accumulation score” value under setting [1] is at most 0. In the case of `CCCCCCCCCCCCCCC(F)C(=O)O` (stereo not drawn) [2-Fluoropalmitic acid], the “scaled lipid accumulation score” value under setting [1] is at most -0.021. The same measure, in the same setting: the result for `CCCCCC(=O)/C=C/[C@H]1[C@H](O)CC(=O)[C@@H]1C/C=C\CCCC(=O)O` [15-keto Prostaglandin E2] reads at most 0. In the case of `CO[C@@H]1[C@@H](O[C@@H]2O[C@H](C)[C@@H](O[C@H]3C[C@@](C)(O)[C@@H](OC(=O)CC(C)C)[C@H](C)O3)[C@H](N(C)C)[C@H]2O)[C@@H](CC=O)C[C@@H](C)[C@@H](O)/C=C/C=C/C[C@@H](C)OC(=O)C[C@H]1O`, the “scaled lipid accumulation score” value under setting [2] is 0.014. In the case of `CCCCCC(O)C=CC1C(O)CC(O)C1CCCCCCC(=O)O` (stereo not drawn) [Prostaglandin  F1a], under setting [1], the “scaled lipid accumulation score” value is at most -0.021. As to `COc1cc(/C=C(\C#N)C(=O)Nc2nnc(C(F)(F)F)s2)ccc1OCc1ccc(C(F)(F)F)cc1C(F)(F)F`, the “scaled lipid accumulation score” value under setting [2] is at most 0. With `O=c1cc(-c2ccc(O)cc2)oc2c([C@@H]3O[C@H](CO)[C@@H](O)[C@H](O)[C@H]3O)c(O)cc(O)c12` [Vitexin], the “scaled lipid accumulation score” value was at most 0. Consider `CN(C)c1ccc2nc3ccc(=[N+](C)C)cc-3sc2c1` [Methylene blue], for which the “scaled lipid accumulation score” value (library stock concentration: 5.9 mM) was 0.252. `CCCCCCCC/C=C\CCCCCCCC(=O)c1nc2ncccc2o1` [Oleoyl Oxazolopyridine]: under setting [1], the “scaled lipid accumulation score” value was 0.017.

In the case of `O=C1c2ccccc2C(=O)c2c1ccc(O)c2O` [Alizarin], the “scaled lipid accumulation score” value is at most 0 under setting [3] and at most 0 under setting [2]. For the molecule `CC1(C)C(=O)N=C2C1=C(O)C(=O)c1ccccc12`, the “scaled lipid accumulation score” value under setting [2] is 0.923 (active).

As to `CC(C)=CCC1=C(O)C(=O)c2ccccc2C1=O` [Lapachol], the “scaled lipid accumulation score” value under setting [2] was at most 0. On to `CC1(C)C=C(CN2C/C(=C\c3ccc(F)cc3)C(=O)/C(=C/c3ccc(F)cc3)C2)C(C)(C)N1O`, for which the “scaled lipid accumulation score” value under setting [3] was 0.264 and the “scaled lipid accumulation score” value under setting [2] was 0.694.

Consider `Cc1ccc(/C=C2\CNC/C(=C\c3ccc(C)cc3)C2=O)cc1.Cl`, for which the “scaled lipid accumulation score” value under setting [2] is 1.43 (active). As to `COc1ccc(/C=C2\COc3ccc(C)cc3C2=O)cc1O`, the “scaled lipid accumulation score” value under setting [2] was 0.275. With `CN(C)CCSSCCNC(=O)C1CCN(C(=O)CSc2ccc(Cl)cc2)CC1`, the “scaled lipid accumulation score” value runs as follows: under setting [3], at most -0.009; under setting [2], at most 0.

Regarding `CCCCC[C@H](O)/C=C/[C@@H]1[C@@H](C/C=C\CCCC(=O)NCCO)[C@@H](O)C[C@@H]1O` [11.beta.-Prostaglandin F2.alpha. Ethanolamide], the “scaled lipid accumulation score” value under setting [1] is at most 0. Take `CCCCC/C=C\C/C=C\C/C=C\C=C\[C@@H](O)CCCC(=O)O`: under “library stock concentration: 100 uM”, the “scaled lipid accumulation score” value is at most -0.021. With `CN(C)CCOc1cc(-c2cn[nH]c2)ccc1NC(=O)C1COc2ccccc2O1` (stereo not drawn) [listing 1 of 2 here], the “scaled lipid accumulation score” value under setting [4] is at most -0.005 and the “scaled lipid accumulation score” value under setting [5] was 0.383. `CN(C)CCOc1cc(-c2cn[nH]c2)ccc1NC(=O)C1COc2ccccc2O1` (stereo not drawn) [listing 2 of 2 here]: the “scaled lipid accumulation score” value under setting [2] is 1.08 (active). For the molecule `O=C(Nc1ccc(-c2cn[nH]c2)cc1)C1COc2ccccc2O1` (stereo not drawn) [Rho Kinase Inhibitor V], the “scaled lipid accumulation score” value under setting [3] is at most 0. For the molecule `CCCCCCCCCCCCCCCCCC=CC(=O)O` [.DELTA.2-cis Eicosenoic Acid], under setting [1], the “scaled lipid accumulation score” value was 0.011. For the molecule `CCCCC/C=C\C/C=C\CC/C=C\CCCC(=O)OCC` [Pinolenic Acid ethyl ester], the “scaled lipid accumulation score” value under setting [1] is at most 0. As to `CC[C@]1(O)C[C@H]2CN(CCc3c([nH]c4ccccc34)[C@@](C(=O)OC)(c3cc4c(cc3OC)N(C)[C@H]3[C@@](O)(C(N)=O)[C@H](O)[C@]5(CC)C=CCN6CC[C@]43[C@@H]65)C2)C1.O=S(=O)(O)O`, for the setting “library stock concentration: 9.7 mM”, the “scaled lipid accumulation score” value was 1.52 (active). As to `CCCCC[C@H](O)/C=C/[C@@H]1[C@H]2C/C(=C/CCCC(=O)O)C[C@H]2C[C@H]1O` [Carbacyclin], the “scaled lipid accumulation score” value under setting [1] was at most -0.021. Consider `N=C(N)c1ccc(N2CCN(C3CCN(CC(=O)O)CC3)CC2)cc1`, for which the “scaled lipid accumulation score” value under setting [2] was at most -0.006. Turning to `CCCCCCCCCCCCC/C=C/[C@@H](O)[C@H](CO)NC(=O)CCCCC` [C-6 Ceramide], the “scaled lipid accumulation score” value under setting [1] is at most 0.

As to `CCCCC/C=C\C/C=C\C/C=C\C/C=C\CCCCN1C(=O)C=CC1=O` [N-Arachidonyl Maleimide], the “scaled lipid accumulation score” value under setting [1] was at most 0. For `CCCCC[C@H](O)CC(=O)CCc1ccc(O)c(OC)c1` [6-Gingerol], the “scaled lipid accumulation score” value (library stock concentration: 17 mM) was at most -0.014. In the case of `Cc1c(-c2cnccn2)ssc1=S` [Oltipraz], under “library stock concentration: 8.8 mM”, the “scaled lipid accumulation score” value was 0.01. For `N[C@H](CO)C(=O)O` [D-Serine], the “scaled lipid accumulation score” value under setting [2] was at most 0. Consider `CN1CCC(=C2c3ccccc3CCc3cccnc32)CC1`, for which the “scaled lipid accumulation score” value under setting [2] was 0.464. Consider `Cl.C(=C(\CCN(C)C1)/C1)(/c2c(cccc2)C=C3)\c4c3cccc4` [Cyproheptadine hydrochloride], for which the “scaled lipid accumulation score” value was 0.968 (active).

For the molecule `Cl[H].CN1CC\C(=C(/c2c(cccc2)C=C3)\c(cccc4)c34)\CC1` [Cyproheptadine hydrochloride], the “scaled lipid accumulation score” value under setting [2] was 1.04 (active). Regarding `CN1CCC(=C2c3ccccc3C=Cc3ccccc32)CC1` [Cyproheptadine HCl], the “scaled lipid accumulation score” value runs as follows: under setting [3], 0.629; under setting [2], 0.63. With `C(=C(/CC1)\CCN1C)(/c2c3cccc2)\c4c(cccc4)C=C3.Cl` [Cyproheptadine hydrochloride], under setting [2], the “scaled lipid accumulation score” value is 0.933 (active). As for `CN1CCC(=C2c3ccccc3C=Cc3ccccc32)CC1` [Cyproheptadine hydrochloride], the “scaled lipid accumulation score” value (library stock concentration: 6.2 mM) is 0.686. For the molecule `CN1CCC(=C2c3ccccc3C=Cc3ccccc32)CC1` [Cyproheptadine], the “scaled lipid accumulation score” value (library stock concentration: 7 mM) is 0.351. `CN1CCC(=C2c3ccccc3CCc3cccnc32)CC1` [Azatadine dimaleate]: the “scaled lipid accumulation score” value by setting is: under setting [3], 0.004; under setting [2], 0.221. For `CN1CCC(=C2c3ccccc3C=Cc3ccccc32)CC1`, under setting [2], the “scaled lipid accumulation score” value was 1.32 (active). `CN1CCC(=C2c3ccccc3Sc3ccccc32)CC1` [Pimethixene maleate]: the “scaled lipid accumulation score” value was 0.65. Besides, under setting [2], the “scaled lipid accumulation score” value was 0.656. Consider `C#C[C@]1(OC(C)=O)CC[C@H]2[C@@H]3CCC4=CC(=NO)CC[C@@H]4[C@H]3CC[C@@]21CC` (mixture of isomers) [Norgestimate], for which the “scaled lipid accumulation score” value (library stock concentration: 5.4 mM) was at most 0.

Take `CC1COCCN1c1cc(C2(S(C)(=O)=O)CC2)nc(-c2cccc3[nH]ccc23)n1` (stereo not drawn): the “scaled lipid accumulation score” value under setting [3] was at most 0 and the “scaled lipid accumulation score” value under setting [2] is at most -0.001. The like results for `CCCCC(F)(F)[C@@]1(O)CC[C@H]2[C@@H](CC(=O)[C@@H]2CCCCCCC(=O)O)O1` [Lubiprostone] were, in that order, at most 0 and at most 0. Regarding `CCCCC/C=C\C/C=C\CCCCCCCC(=O)OCC(O)CO` (stereo not drawn) [1-Linoleoyl Glycerol], under setting [1], the “scaled lipid accumulation score” value is at most 0.

For `C=C1C[C@H](O)[C@H](C/C=C\CCCC(=O)O)[C@H]1/C=C/[C@@H](O)CCCCC` [11-deoxy-11-methylene Prostaglandin D2], the “scaled lipid accumulation score” value under setting [1] was at most 0. `CCC(C)C(COC(Cc1ccccc1)C(=O)NC(CCS(C)(=O)=O)C(=O)OC(C)C)NCC(N)CS` (stereo not drawn): the “scaled lipid accumulation score” value (library stock concentration: 7.9 mM) is 0.195. For `CC(C)(C)CC(C)(C)c1cc(Cc2cc(C(C)(C)CC(C)(C)C)cc(-n3nc4ccccc4n3)c2O)c(O)c(-n2nc3ccccc3n2)c1`, the “scaled lipid accumulation score” value under setting [2] is at most 0. Turning to `CCCCC[C@@H](O)[C@H]1C(=O)O[C@H](C)[C@@H](O)/C=C/C=C/C=C/C=C/C=C(\C)[C@@H](O)C[C@H](O)C[C@H](O)C[C@H](O)C[C@H](O)C[C@H](O)C[C@@H]1O` [Filipin III], the “scaled lipid accumulation score” value under setting [1] was 0.021.

`CCCCC[C@@H](O)[C@H]1C(=O)O[C@H](C)[C@@H](O)/C=C/C=C/C=C/C=C/C=C(\C)[C@@H](O)C[C@H](O)C[C@H](O)C[C@H](O)C[C@H](O)C[C@H](O)C[C@@H]1O` [Filipin]: the “scaled lipid accumulation score” value (library stock concentration: 3.1 mM) is 0.029.

Consider `COc1ccc2c(c1)c(CC(=O)SC[C@H](NC(C)=O)C(=O)OCCCCO[N+](=O)[O-])c(C)n2C(=O)c1ccc(Cl)cc1` [NO-Indomethacin], for which the “scaled lipid accumulation score” value under setting [1] was at most 0. Consider `C[C@@H]1C[C@H]2[C@@H]3CCC4=CC(=O)C=C[C@]4(C)[C@@]3(Cl)[C@@H](O)C[C@]2(C)[C@@]1(OC(=O)c1ccco1)C(=O)CCl` [Mometasone furoate], for which the “scaled lipid accumulation score” value was 0.136. Moreover, under setting [3], the “scaled lipid accumulation score” value is 0.086. The “scaled lipid accumulation score” value under setting [2] was 0.519. Regarding `COc1cc(Nc2c(C#N)cnc3cc(OCCCN4CCN(C)CC4)c(OC)cc23)c(Cl)cc1Cl` [Bosutinib (SKI-606) (10 mM)], the “scaled lipid accumulation score” value under setting [2] is 0.388. For the molecule `COc1cc(Nc2c(C#N)cnc3cc(OCCCN4CCN(C)CC4)c(OC)cc23)c(Cl)cc1Cl` [Bosutinib (SKI-606) (0.4 mM)], the “scaled lipid accumulation score” value under setting [4] was at most -0.005. `COc1cc(Nc2c(C#N)cnc3cc(OCCCN4CCN(C)CC4)c(OC)cc23)c(Cl)cc1Cl` [Bosutinib]: the “scaled lipid accumulation score” value is at most -0.016 under setting [6], at most -0.016 under setting [4], at most -0.016 under setting [5] and at most -0.016 under setting [2]. For the molecule `CCN1CCC(n2cc(CNc3cc(Cl)c4ncc(C#N)c(Nc5ccc(F)c(Cl)c5)c4c3)nn2)CC1` [listing 1 of 2 here], the “scaled lipid accumulation score” value under setting [2] was 1.15 (active). In the case of `COc1cc(Nc2c(C#N)cnc3cc(OCCCN4CCN(C)CC4)c(OC)cc23)c(Cl)cc1Cl` [Bosutinib (SKI-606) (2 mM)], the “scaled lipid accumulation score” value under setting [5] was 0.096. Consider `CCN1CCC(n2cc(CNc3cc(Cl)c4ncc(C#N)c(Nc5ccc(F)c(Cl)c5)c4c3)nn2)CC1` [listing 2 of 2 here], for which the “scaled lipid accumulation score” value under setting [6] was at most -0.009, the “scaled lipid accumulation score” value under setting [4] was at most -0.009 and the “scaled lipid accumulation score” value under setting [5] is at most -0.009. Consider `COc1cc(Nc2c(C#N)cnc3cc(OCCCN4CCN(C)CC4)c(OC)cc23)c(Cl)cc1Cl` [Bosutinib (SKI-606)], for which the “scaled lipid accumulation score” value was 0.374 under setting [3] and 0.395 under setting [2].

For the molecule `CC(C)c1ccccc1S(=O)(=O)c1cc(N)c2ncccc2c1[N+](=O)[O-]`, under setting [2], the “scaled lipid accumulation score” value was 0.26. As to `CC(C(=O)O)c1ccc(C(=O)c2cccs2)cc1` (stereo not drawn) [Suprofen], the “scaled lipid accumulation score” value is at most 0. Further, the “scaled lipid accumulation score” value under setting [3] was at most 0. The “scaled lipid accumulation score” value (library stock concentration: 7.7 mM) is at most 0. Under setting [2], the “scaled lipid accumulation score” value was 0.024 and ≤ 0. For `O=C(O)COc1ccc(C(=O)c2cccs2)c(Cl)c1Cl` [Tienilic Acid], the “scaled lipid accumulation score” value under setting [1] is at most 0. With `CC(C)c1ccc(C(=O)c2cccs2)c(SCCCCCCCCN(C)C)n1.O=C(O)C(=O)O`, the “scaled lipid accumulation score” value under setting [2] is 1.24 (active).
